# Experimental data reported in PubChem BioAssay (NCATS).
# Where “and” joins values, the source holds several entries; their conditions need not be identical. Equal values may be shown once. Results filed as inconclusive are left out. A call without a number means that no potency is given here. Calls of active or inactive are those of the source. Unless noted, calls follow the shape of the dose curve; as a rule, active = well fitted curve in the direction sought with a large enough effect; inconclusive = small, poorly fitted or top-dose-only effect, or another doubt; inactive = no such curve, though single readings can be large; an effect the other way counts as inactive or inconclusive.
# How the values were obtained:
# [1] = Cell Viability - LYMP1-002 - Assay at 16 hr (AID 948)
# Outline: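 Acute cytotoxicity is scored as a concentration-dependent fall in intracellular ATP in a human lymphoblastoid line (LYMP1-002) after 16 hr compound exposure at 37 C, measured by luciferase luminescence.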
# [2] = Cell Viability - LYMP2-005 (AID 967); also: series mostly up to about 92 µM
# Outline: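 qHTS viability screen in LYMP2-005 cells: 24 h at 37 C with compound, ATP luminescence via CellTiter-Glo, AC50 from Hill curves.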
# [3] = Cell Viability - LYMP2-008 (AID 980); also: nearly all actives have a fitted effect of over 60% in size; also: potency is read from the fitted curve at half-maximal effect
# Outline: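 Measured: ATP-dependent luminescence, proportional to viable cell number, in human lymphoblastoid cells treated 24 hr with compound in complete culture medium. Values are AC50s from Hill-equation modelling of qHTS titrations.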
# [4] = Cell Viability - LYMP1-002 - Assay at 24 hr (AID 993)
# Outline: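 Viability was judged from intracellular ATP using a luciferase read-out, following a 24-hour compound incubation at 37 C of lymphoblastoid cells seeded at 2500 per well. Concentration-response data were fitted to the Hill equation for AC50.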
# [5] = target: Estrogen receptor (Homo sapiens) (UniProt P03372); assay: qHTS assay for small molecule antagonists of estrogen receptor alpha signaling (AID 588513; active = well fitted curve in the direction sought with a large enough effect in the signal ratio, with a control signal flat, not every such curve was filed as active; the % refers to the signal ratio)
# Estrogen receptor (Homo sapiens), sequence (P03372 whole entry, looked up): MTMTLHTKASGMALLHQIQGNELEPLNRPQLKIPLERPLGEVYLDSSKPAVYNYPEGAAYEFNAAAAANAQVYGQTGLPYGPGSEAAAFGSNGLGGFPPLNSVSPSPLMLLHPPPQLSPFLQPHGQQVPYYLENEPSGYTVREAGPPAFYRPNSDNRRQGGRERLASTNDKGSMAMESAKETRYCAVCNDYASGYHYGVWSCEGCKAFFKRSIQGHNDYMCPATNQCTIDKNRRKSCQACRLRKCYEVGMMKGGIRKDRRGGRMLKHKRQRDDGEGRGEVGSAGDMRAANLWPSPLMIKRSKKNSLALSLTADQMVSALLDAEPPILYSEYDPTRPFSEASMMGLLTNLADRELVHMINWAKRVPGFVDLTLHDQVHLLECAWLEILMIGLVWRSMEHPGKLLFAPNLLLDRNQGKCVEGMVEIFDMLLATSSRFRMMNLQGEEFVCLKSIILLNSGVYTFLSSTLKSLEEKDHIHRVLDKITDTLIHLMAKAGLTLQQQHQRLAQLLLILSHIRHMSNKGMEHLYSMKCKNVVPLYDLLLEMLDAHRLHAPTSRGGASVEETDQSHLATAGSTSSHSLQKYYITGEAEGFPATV
# Outline: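 Cells were plated at 5000/well and incubated 4 h at 37 C. Compounds were added as 1:2 dilution series, duplicates. 17-beta-estradiol (0.5nM final) was added for 18 h before CCF4 detection.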
# [6] = target: Bile acid receptor (Homo sapiens) (UniProt Q96RI1); assay: qHTS assay for small molecule antagonists of farnesoid X receptor signaling (AID 588526; calls by dose curve)
# Bile acid receptor (Homo sapiens), sequence (Q96RI1 whole entry, looked up): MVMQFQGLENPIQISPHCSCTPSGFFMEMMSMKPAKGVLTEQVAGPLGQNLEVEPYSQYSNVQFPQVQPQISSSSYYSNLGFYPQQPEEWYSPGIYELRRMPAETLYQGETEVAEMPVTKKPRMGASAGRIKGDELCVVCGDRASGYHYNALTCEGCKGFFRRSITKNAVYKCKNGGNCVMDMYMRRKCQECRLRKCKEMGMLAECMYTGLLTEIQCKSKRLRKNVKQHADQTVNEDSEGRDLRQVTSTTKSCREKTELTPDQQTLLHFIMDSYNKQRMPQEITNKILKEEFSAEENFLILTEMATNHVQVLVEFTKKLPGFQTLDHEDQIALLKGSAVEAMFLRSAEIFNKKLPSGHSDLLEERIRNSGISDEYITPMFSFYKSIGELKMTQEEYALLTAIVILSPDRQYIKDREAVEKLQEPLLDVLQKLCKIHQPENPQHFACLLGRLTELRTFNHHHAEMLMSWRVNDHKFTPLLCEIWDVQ
# Outline: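 Concentration-response titrations were fitted to the Hill equation for half-maximal inhibition and maximal response, with data normalised to 50 uM chenodeoxycholic acid and DMSO control wells. Cells: FXR-UAS-bla HEK293T, dialyzed FBS.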
# [7] = target: Glucocorticoid receptor (Homo sapiens) (UniProt P04150); assay: qHTS assay for small molecule agonists of glucocorticoid receptor signaling (AID 588532; active = well fitted curve in the direction sought with a large enough effect in the signal ratio, with a control signal flat; the % refers to the signal ratio); conditions: HeLa MMTV-bla, beta-lactamase ratio, agonist, 18 h; stronger effect = higher value; percent of dexamethasone control, DMSO zero
# Glucocorticoid receptor (Homo sapiens), sequence (P04150 whole entry, looked up): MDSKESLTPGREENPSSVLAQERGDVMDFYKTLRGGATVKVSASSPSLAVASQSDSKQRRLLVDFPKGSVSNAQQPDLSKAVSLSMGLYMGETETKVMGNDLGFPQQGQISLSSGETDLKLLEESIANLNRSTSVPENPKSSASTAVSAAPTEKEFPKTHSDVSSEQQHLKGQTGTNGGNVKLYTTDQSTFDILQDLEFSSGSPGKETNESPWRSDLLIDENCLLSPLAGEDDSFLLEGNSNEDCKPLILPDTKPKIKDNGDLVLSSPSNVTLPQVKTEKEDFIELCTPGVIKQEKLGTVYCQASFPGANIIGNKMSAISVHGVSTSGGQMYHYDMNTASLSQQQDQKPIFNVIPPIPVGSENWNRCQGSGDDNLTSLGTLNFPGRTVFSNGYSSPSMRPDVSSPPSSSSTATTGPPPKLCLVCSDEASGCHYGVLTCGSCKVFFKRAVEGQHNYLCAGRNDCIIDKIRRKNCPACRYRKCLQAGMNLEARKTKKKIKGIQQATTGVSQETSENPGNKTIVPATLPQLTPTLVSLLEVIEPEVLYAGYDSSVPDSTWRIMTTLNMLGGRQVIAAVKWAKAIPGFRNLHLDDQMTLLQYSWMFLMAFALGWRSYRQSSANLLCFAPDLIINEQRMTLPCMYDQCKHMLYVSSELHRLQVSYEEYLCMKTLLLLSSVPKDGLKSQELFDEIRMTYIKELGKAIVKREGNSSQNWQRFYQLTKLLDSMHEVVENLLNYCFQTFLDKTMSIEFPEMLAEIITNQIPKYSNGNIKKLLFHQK
# Outline: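 MMTV-bla HeLa, beta-lactamase reporter; medium with 1% charcoal/dextran-stripped FBS; cpds up to 92 uM, 18 h, 37 C; CCF4 readout 460/530 nm; Hill fit → EC50, efficacy vs 0.1 uM dexamethasone = 100%.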
# [8] = target: Glucocorticoid receptor (Homo sapiens) (UniProt P04150); assay: qHTS assay for small molecule antagonists of glucocorticoid receptor signaling (AID 588533; active = well fitted inhibition curve with a large enough effect in the signal ratio, with a control signal flat, not every such curve was filed as active; the % refers to the signal ratio;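 also: cells stimulated with 2 nM dexamethasone as agonist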)
# Outline: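 Antagonist-mode qHTS: compound titrations added to GRE-bla HeLa cells, then dexamethasone 2 nM final; 18 h, 37 C. CCF4 FRET fluorescence normalized to dexamethasone and DMSO; IC50 from Hill fit.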
# [9] = target: Peroxisome proliferator-activated receptor gamma (Homo sapiens) (UniProt P37231); assay: qHTS assay for small molecule antagonists of peroxisome proliferator-activated receptor gamma signaling (AID 588537; active = well fitted inhibition curve with a large enough effect in the signal ratio, with a control signal flat, not every such curve was filed as active; the % refers to the signal ratio;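 also: reporter cells co-stimulated with 50 nM rosiglitazone agonist during compound treatment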)
# Peroxisome proliferator-activated receptor gamma (Homo sapiens), sequence (P37231 whole entry, looked up): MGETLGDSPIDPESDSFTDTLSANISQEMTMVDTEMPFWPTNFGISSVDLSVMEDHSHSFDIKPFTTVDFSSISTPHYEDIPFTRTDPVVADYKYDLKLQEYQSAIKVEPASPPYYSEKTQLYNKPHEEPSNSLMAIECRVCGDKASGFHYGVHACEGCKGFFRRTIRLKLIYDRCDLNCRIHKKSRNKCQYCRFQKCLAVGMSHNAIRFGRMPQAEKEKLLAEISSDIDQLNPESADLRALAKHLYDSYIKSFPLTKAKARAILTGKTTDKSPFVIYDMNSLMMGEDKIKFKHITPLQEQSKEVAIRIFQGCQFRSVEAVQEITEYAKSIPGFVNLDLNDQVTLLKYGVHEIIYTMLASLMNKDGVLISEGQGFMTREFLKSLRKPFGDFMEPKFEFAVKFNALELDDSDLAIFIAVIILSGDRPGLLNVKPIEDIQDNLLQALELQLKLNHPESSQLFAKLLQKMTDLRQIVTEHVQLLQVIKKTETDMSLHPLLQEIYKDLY
# Outline: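 HEK293 cells, PPAR-gamma-UAS-bla, 3000/well. Pre-incubation 6-6.5 h, 37 C. Compound titration with rosiglitazone 50 nM final, 16 h. CCF4 dye, 2 h RT, dual-emission fluorescence.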
# [10] = qHTS assay for small molecule activators of the nuclear factor-kappa B (NF-kB) signaling pathway (AID 651749; active = well fitted activation curve with a large enough effect in the signal ratio; the % refers to the signal ratio; also: series mostly up to about 77 µM); conditions: NF-kB-bla ME-180 cells, beta-lactamase FRET ratio, 16 h; stronger effect = higher value
# Outline: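 Beta-lactamase reporter expression, controlled by NF-kB response elements in ME-180 cells, was quantified fluorometrically via FRET disruption; cells at 2,000/well had been incubated with 23 nL test compound for 16 hr.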
# [11] = qHTS assay for small molecule disruptors of the mitochondrial membrane potential - 1 hr assay (AID 651754; calls by dose curve; also: nearly all actives have a fitted effect of over 35% in size)
# Outline: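 In this qHTS format, a 1 hr compound treatment of HepG2 cells precedes Mito-MPS staining, and membrane potential is judged from aggregate (red) against monomer (green) fluorescence intensity.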
# [12] = qHTS assay for small molecule disruptors of the mitochondrial membrane potential - 5 hr assay (AID 651755; calls by dose curve; also: nearly all actives have a fitted effect of over 40% in size)
# Outline: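 Seed HepG2 overnight, add compound, incubate 5 hr at 37C and 5% CO2, stain 30 min with Mito-MPS, then measure monomer (490/535 nm) and aggregate (540/590 nm) fluorescence.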
# [13] = MultiTox-Fluor Cytotoxicity Assay - LYMP1-001 - Live Cells (AID 947)
# [14] = target: Thyroid hormone receptor beta (Homo sapiens) (UniProt P10828); assay: qHTS assay for small molecule antagonists of thyroid hormone receptor beta signaling (AID 588547; active = well fitted inhibition curve with a large enough effect in the signal ratio, with a control signal flat, not every such curve was filed as active; the % refers to the signal ratio;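 also: cells stimulated with 0.4 nM T3 agonist during compound exposure; series mostly up to about 77 µM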); conditions: TR-UAS-bla HEK293, beta-lactamase ratio, antagonist mode, 18 h
# Thyroid hormone receptor beta (Homo sapiens), sequence (P10828 whole entry, looked up): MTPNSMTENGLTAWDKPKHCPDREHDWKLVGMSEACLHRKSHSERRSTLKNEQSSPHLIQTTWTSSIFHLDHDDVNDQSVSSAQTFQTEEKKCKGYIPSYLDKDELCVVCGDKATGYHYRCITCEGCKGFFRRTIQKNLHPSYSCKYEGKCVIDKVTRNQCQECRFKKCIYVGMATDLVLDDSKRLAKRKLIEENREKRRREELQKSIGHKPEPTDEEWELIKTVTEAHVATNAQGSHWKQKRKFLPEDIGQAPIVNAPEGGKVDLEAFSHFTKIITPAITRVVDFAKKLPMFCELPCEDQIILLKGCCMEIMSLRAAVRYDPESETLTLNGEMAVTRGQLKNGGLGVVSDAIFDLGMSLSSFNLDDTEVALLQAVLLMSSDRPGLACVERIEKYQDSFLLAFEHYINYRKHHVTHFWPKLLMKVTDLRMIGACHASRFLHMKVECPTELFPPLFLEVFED
# Outline: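 TR-UAS-bla GripTite HEK293 cells in 2% charcoal/dextran FBS medium were preincubated 4 h at 37 C, given compound (0.59 nM to 92 uM) plus 0.4 nM T3 (final) for 18 h, then CCF4 for 2 h at RT; Hill fit gave IC50.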
# [15] = qHTS assay for small molecule agonists of the antioxidant response element (ARE) signaling pathway (AID 651741; active = well fitted activation curve with a large enough effect in the signal ratio; the % refers to the signal ratio; also: potency is read from the fitted curve at half-maximal effect)
# Outline: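 Beta-lactamase reporter expression driven by the antioxidant response element in HepG2 cells was detected by fluorescence with LiveBLAzer B/G FRET substrate (2 h, room temperature) following 16 h compound treatment at 37 C.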
# [16] = qHTS assay for small molecule activators of the p53 signaling pathway (AID 651743; active = well fitted activation curve with a large enough effect in the signal ratio, not every such curve was filed as active; the % refers to the signal ratio; also: series mostly up to about 92 µM); conditions: HCT-116 p53RE-bla, beta-lactamase FRET ratio, 16 h; activation: stronger effect = higher value
# Outline: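 Here HCT-116 cells with an integrated p53-responsive beta-lactamase gene were incubated with compounds (16 hours, 37 C) after a 5-hour plating period; beta-lactamase activity was detected as fluorescence intensity via B/G FRET substrate.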
# [17] = Cell Viability - LYMP2-003 (AID 965);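 also: cells exposed to compounds for 24 h before reading; nearly all actives have a fitted effect of over 50% in size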
# Outline: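 Acute cytotoxicity is scored as a concentration-dependent drop in intracellular ATP, measured by luciferase luminescence in human lymphoblastoid cells treated for 24 hours at 37 C. AC50 values derive from Hill-equation modelling.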
# [18] = qHTS assay for small molecule antagonists of peroxisome proliferator-activated receptor delta signaling (AID 588535; active = well fitted inhibition curve with a large enough effect in the signal ratio, with a control signal flat, not every such curve was filed as active; the % refers to the signal ratio;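 as to max response: cells co-treated with a PPAR-delta agonist as stimulator during compound exposure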); conditions: HEK293T PPARd-UAS-bla, beta-lactamase FRET ratio, 18 h; 460 nm channel
# Outline: (§1)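 Compounds tested in titration on PPAR-delta-UAS-bla HEK293T cells grown in charcoal/dextran-stripped serum (2%); beta-lactamase activity read via CCF4 emission at 460 and 530 nm.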
# [19] = target: Peroxisome proliferator-activated receptor delta (Homo sapiens) (UniProt Q03181); assay: as above
# Peroxisome proliferator-activated receptor delta (Homo sapiens), sequence (Q03181 whole entry, looked up): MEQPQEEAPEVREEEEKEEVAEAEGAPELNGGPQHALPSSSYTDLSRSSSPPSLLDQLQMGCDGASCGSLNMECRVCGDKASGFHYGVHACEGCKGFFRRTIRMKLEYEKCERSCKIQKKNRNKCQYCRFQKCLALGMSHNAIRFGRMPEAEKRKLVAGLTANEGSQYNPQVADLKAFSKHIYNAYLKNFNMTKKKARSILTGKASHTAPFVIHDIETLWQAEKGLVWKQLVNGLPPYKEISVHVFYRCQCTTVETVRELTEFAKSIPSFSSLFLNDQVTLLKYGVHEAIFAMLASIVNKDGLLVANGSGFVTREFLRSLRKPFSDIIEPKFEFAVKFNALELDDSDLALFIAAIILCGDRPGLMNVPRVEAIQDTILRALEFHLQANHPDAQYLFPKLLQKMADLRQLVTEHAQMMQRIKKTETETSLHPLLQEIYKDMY
# Outline: as §1
# [20] = target: Peroxisome proliferator-activated receptor delta (Homo sapiens) (UniProt Q03181); assay: qHTS assay for small molecule agonists of peroxisome proliferator-activated receptor delta signaling (AID 588534; calls by dose curve)
# Outline: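 EC50 and efficacy values derive from Hill fits of a concentration series in a beta-lactamase reporter cell assay. Exposure is 18 hrs at 37 C, with CCF4 fluorescence as the readout.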
Structure (SMILES),outcome [1],Potency [2],Potency [3],Potency [4],Potency [5],outcome [6],activation [7],outcome [8],Potency [9],activation [10],Potency [11],Potency [12],outcome [13],activity change % (negative = inhibition) [14],Potency [15],activation [16],Potency [17],max response [18],outcome [19],outcome [20]
OCCBr,inactive,inactive,inactive,inactive,inactive,inactive,-2.73% (inactive),inactive,inactive,0.0665% (inactive),inactive,inactive,–,–,–,–,–,–,–,–
O=[N+]([O-])c1ccccc1-c1ccccc1,inactive,–,inactive,–,inactive,–,–,–,–,–,–,inactive,inactive,-0.648% (inactive),inactive,-1.36% (inactive),–,–,–,–
COc1ccc(C=O)cc1,inactive,inactive,inactive,–,inactive,–,-0.198% (inactive),inactive,–,-0.721% (inactive),–,–,–,19.4% (inactive),inactive,-1.3% (inactive),inactive,2.98%,inactive,–
O=[N+]([O-])c1ccc(Cl)cc1,–,inactive,inactive,inactive,–,–,-1.26% (inactive) and -4.41% (inactive),inactive,–,-0.791% (inactive) and -0.89% (inactive),inactive,inactive,inactive,3.07% (inactive) and -2.63% (inactive),inactive,0.333% (inactive) and 2.39% (inactive),–,–,–,–
CCSC(=O)N1CCCCCC1,inactive,inactive,inactive,–,inactive,–,–,–,inactive,0.506% (inactive) and -0.843% (inactive),inactive,inactive,inactive,-3.1% (inactive) and -10.9% (inactive),66.8 µM (active),-3.15% (inactive) and 2.49% (inactive),inactive,-18%,–,–
O=[N+]([O-])c1cccc(O)c1,inactive,inactive,inactive,–,–,inactive,–,–,–,-0.57% (inactive),–,–,inactive,6.02% (inactive),–,-2.9% (inactive),inactive,–,–,inactive
S=C1NCCN1,–,inactive,–,inactive,–,–,–,–,inactive,0.43% (inactive) and 0.618% (inactive),–,–,–,–,–,-4.05% (inactive) and -5.02% (inactive),–,–,–,–
OCCOCCO,inactive,–,inactive,inactive,inactive,–,-0.687% (inactive),inactive,inactive,–,inactive,inactive,inactive,-14.9% (inactive),–,–,inactive,5.13%,inactive,inactive
CN(C)C(=O)Cl,inactive,inactive,inactive,–,inactive,–,12.7% (inactive),inactive,inactive,-0.0384% (inactive),–,inactive,inactive,-23.4% (inactive),inactive,–,inactive,-22.3%,–,inactive
Cc1ccc(N)c(N)c1,inactive,–,39.8 µM (active),inactive,–,–,0.413% (inactive),–,–,-0.795% (inactive),–,–,–,-28.6% (inactive),37.6 µM (active),-0.898% (inactive),–,–,–,–
CC(C)(OOC(C)(C)c1ccccc1)c1ccccc1,–,–,inactive,inactive,–,inactive,-3.95% (inactive) and 1.36% (inactive),inactive,–,0.182% (inactive) and -0.836% (inactive),–,inactive,–,6.91% (inactive),inactive,-3.14% (inactive) and -2.07% (inactive),inactive,42.8% and 13.3%,–,inactive
CCCBr,inactive,inactive,inactive,–,inactive,inactive,-1.9% (inactive),inactive,inactive,–,–,inactive,inactive,–,–,-0.771% (inactive),inactive,–,–,–
O=S(=O)(Cl)c1ccccc1,inactive,inactive,inactive,inactive,–,inactive,–,–,inactive,0.118% (inactive) and -0.385% (inactive),–,inactive,inactive,–,inactive,–,inactive,7.79% and -11.8%,inactive,inactive
